Rows were chosen to be rich in hits. Some 4.8% of all compounds tested hit in one or more screens of this group.
ATXN2 expr inh: inhibitors of ATXN2 expression; Potency, µM (top dose mostly 57 µM), without a hit: at the top dose activity change, negative = inhibition, most hits filed as inhibitors; HEK-293 ATXN2-luciferase reporter, luminescence, 24 h; 360,000 compounds, 0.72% hits; AID 1745845; further: potency means the concentration at half of the fitted maximal effect; on the % scale 0 is the no-effect control and ±100 the full control effect; nearly all actives have a fitted effect of over 55% in size
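ATXN2-luciferase reporter cells (luciferase flanked by upstream and downstream ATXN2 gene portions) were treated 24 h at 37 °C with compounds at up to 57 uM. SteadyGlo luminescence gave expression; GF-AFC fluorescence gave viability.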
DRD3 agonist: agonists of human D3 dopamine receptor; AID 652048; D3R DiscoveRx beta-arrestin cells, luminescence, 90 min; max activation, %; P35462; 410,000 compounds, 0.58% hits; in the data active means max activation above about 30%; further: 0% is about no effect
Target sequence (P35462 whole entry, looked up): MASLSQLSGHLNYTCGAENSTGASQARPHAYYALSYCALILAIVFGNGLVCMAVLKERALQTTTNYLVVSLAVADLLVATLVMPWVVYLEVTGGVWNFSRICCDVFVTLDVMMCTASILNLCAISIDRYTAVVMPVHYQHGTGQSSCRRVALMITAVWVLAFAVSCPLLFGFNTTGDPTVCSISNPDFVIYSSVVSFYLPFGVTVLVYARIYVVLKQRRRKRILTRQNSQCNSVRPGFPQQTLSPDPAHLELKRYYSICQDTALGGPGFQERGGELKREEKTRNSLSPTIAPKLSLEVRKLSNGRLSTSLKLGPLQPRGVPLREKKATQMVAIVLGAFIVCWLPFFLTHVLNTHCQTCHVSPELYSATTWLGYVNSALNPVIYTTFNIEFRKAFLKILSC
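Cells at 1500/well, incubated overnight, then treated with pinned compounds (dopamine as control) for 90 min at 37 degrees C. DiscoveRx reagent added for 30 - 60 minutes at room temperature; luminescence read.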
ATXN viability: reduces viability in counter-screen for ATXN expression inhibitors | 400,000 compounds, 0.49% hits | AID 651635 | S2 cells (HEK-293 line with an ATXN2-luciferase reporter) viability, CellTiter-Fluor protease fluorescence, 24 h | Potency, µM (top dose mostly 56.7 µM), hits mostly cytotoxic; further: potency means the concentration at half of the fitted maximal effect; nearly all actives have a fitted effect of over 40% in size
HepG2 viability: kills HepG2 cells in TGF-b inhibitor counter-screen. HepG2 CAGA-GFP viability, ATP luminescence, 18 h. Potency, µM (highest dose often 46.1 µM), for inactives: at the top dose activity change, negative = cytotoxicity, usual class: cytotoxic. 410,000 compounds, 0.76% hits. AID 588856; further: potency means the concentration at half of the fitted maximal effect
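CellTiter-Glo luminescence gave cytotoxicity after 18 hours at 37 degrees C. The cells were HepG2 CAGA-GFP in 1% FBS DMEM, stimulated with 500 pg/mL TGF-beta after compound addition. %Activity was normalised to no-cell wells (complete cell-killing) and DMSO (no toxicity), and curves were fitted and classified.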
DRD3 antagonist: D3 dopamine receptor (human) antagonism. P35462. D3R cells, DiscoveRx beta-arrestin luminescence, antagonist mode; hits give low values. max response, negative = inhibition, %. 360,000 compounds, 2.5% hits. AID 652054; in the data active means max response below about -50%; inconclusive means no clear call, values can overlap the other calls; further: on the % scale 0 is the no-effect control and ±100 the full control effect
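Cells plated overnight at 1500 cells/well, then exposed to library compounds with dopamine controls for 90 minutes at 37 degrees C. DiscoveRx reagent added for 30–60 minutes at room temperature; luminescence read, quantitative HTS format.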
TGFb SMAD3 inh: blocks TGF-b signaling; HepG2 CAGA-GFP TGF-b/SMAD3 reporter, GFP fluorescence, 18 h; TGF-beta stimulated, 500 pg/mL final; Potency, µM (doses to about 46.1 µM), for the others: top-dose activity, negative = inhibition, hits mostly inhibitors; 410,000 compounds, 1.2% hits; AID 588855; further: potency means the concentration at half of the fitted maximal effect; on the % scale 0 is the no-effect control and ±100 the full control effect; nearly all actives have a fitted effect of over 65% in size
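Per well, imaged GFP fluorescence of HEPG2 CAGA-GFP cells gives the signal; cells get compound, then TGF-beta (500 pg/mL final), 18 h at 37 degrees C; %Activity versus -TGF-beta and +DMSO controls.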
* = called active by the depositor; i = inactive; u = inconclusive; x = no result given. Unless noted, the call rests on the fitted dose curve; in most records, active means well fitted curve in the direction sought with a large enough effect; inconclusive means small, poorly fitted or top-dose-only effect, or another doubt; inactive means no such curve, though single readings can be large; an effect the other way counts as inactive or inconclusive.

SMILES | ATXN2 expr inh | DRD3 agonist | ATXN viability | HepG2 viability | DRD3 antagonist | TGFb SMAD3 inh
N=C1S/C(=C\c2ccc(-c3cccc(Cl)c3)o2)C(=O)N1c1nccs1 | 3.5µM* | 6 | 5.6µM* | 2% | -20 | u
Cn1ccc2c(-c3ccc(CO)cc3)cc3c(c21)C1CCC3C1 (configuration not stated) | -5% | -14 | i | -5% | -65* | -23%
CCCCCCN1C[C@@H](n2cc(COC(=O)c3ccccc3)nn2)[C@H](O)C[C@@H]1c1ccc(Cl)cc1 | u | 6 | 32µM* | 1% | 7 | 17%
Cc1ccccc1C(=O)NCC(=O)NNC(=O)CCN1CCN(c2ccccc2)CC1 | 4% | 32* | i | -3% | -3 | 11%
CN1CCN(c2ccc(-c3cc(NC=O)c4ncc(-c5ccccc5)n4c3)cc2)CC1 | u | -14 | u | -20% | -54* | u
O=C(CSc1nnc(-c2cnccn2)n1Cc1ccco1)c1ccc(Cl)cc1 | -7% | -9 | i | 0% | -63* | 0%
CCOc1ccc(N=C2NC(=O)S/C2=C\c2ccc(N(C)C)cc2)cc1 | 12% | -11 | i | -15% | -69* | 42%
Cc1cc2ccccc2c[n+]1C | x | x | x | 2% | x | -1%
O=C(CSc1cccc2cccnc12)N1CCCC1 | u | -7 | u | 16µM* | -26 | u
CC(C)c1nc(C(=O)N2CCOc3ccc(CN4CCN(c5ccccn5)CC4)cc3C2)cs1 | x | x | i | x | x | x
COc1ccc(/C=C2\C(=O)N(c3c(Cl)cc(Cl)cc3Cl)N=C2NC(=O)c2cccc([N+](=O)[O-])c2)cc1 | 32µM* | -12 | x | 2% | -6 | 0%
COc1ccc(CNC(=O)CSc2ncc3c(n2)-c2cc(Cl)ccc2N(C)S3(=O)=O)cc1 | -5% | -9 | i | -2% | x | 0%
CCOc1ccc(CNC(=O)CSc2c3c(nc4cc(Cl)ccc24)CCCC3)cc1 | x | -11 | x | -33% | x | -21%
CCOC(=O)c1c(NC(=O)C2CCCCC2)sc2c1CCN(C(C)C)C2 | -21% | -12 | u | -23% | -60* | -4%
Cc1ccc(S/C=C\C(=O)c2ccccc2)cc1 | u | -28 | 22µM* | -9% | -53* | u
OC1(c2ccccc2)CC(c2ccccc2)c2ccccc2O1 (configuration not stated) | u | 73* | i | 22µM* | 5 | u
CCCn1c2ccccc2c2cnn(CC(=O)NCc3ccc(OC)cc3)c(=O)c21 | x | 13 | x | -3% | x | -29%
O=C(O)c1nn(Cc2ncc(-c3cccc(Cl)c3)o2)c(=O)c2ccccc12 | 11% | 33* | i | 9% | 8 | -3%
CCOc1cc(C(=O)NCc2ccncc2)cc(OCC)c1OCC | 0% | -28 | i | 2% | -100* | -15%
COC(=O)c1ccc2c(=O)n(CCc3ccc(S(N)(=O)=O)cc3)c(SCC(=O)C(C)(C)C)nc2c1 | 3% | 7 | u | -88% | x | -7%
O=C(C[n+]1ccncc1)c1ccc(Br)cc1 | x | x | x | -37% | x | -13%
CS(=O)c1nc(-c2ccc(Br)cc2)cc(-c2ccccc2)c1C#N (configuration not stated) | 13µM* | -3 | 20µM* | -7% | -56* | -8%
Cc1ccc([C@@H]2CC=C(C(=O)O)[C@H](c3ccc(Cl)cc3)N2S(=O)(=O)c2ccc(C)cc2)cc1 | -1% | -18 | i | -16% | u | u
S=C(Nc1ccccc1)Nc1cccc(Cl)c1Cl | -21% | 1 | i | -9% | 0 | -6%
Cc1cccc(C2=NN(c3ccccc3)[C@@H](C(=O)N3CCOC3=O)[C@@H]2c2ccc(F)cc2)c1 | -4% | -8 | x | -16% | -3 | 18µM*
SMILES | ATXN2 expr inh | DRD3 agonist | ATXN viability | HepG2 viability | DRD3 antagonist | TGFb SMAD3 inh
COc1ccccc1NC(=O)CSC1=Nc2ccccc2C2=NC(CCC(=O)NCc3cccs3)C(=O)N12 (configuration not stated) | x | 0 | x | -28% | x | -22%
CCc1ccccc1NC(=O)Cn1c(=O)n(Cc2ccco2)c(=O)c2ccccc21 | -4% | -5 | i | -15% | x | 1%
Cc1cccc(Nc2nc(N)c([N+](=O)[O-])c(N3CC(C)CC(C)C3)n2)c1 (configuration not stated) | -16% | 0 | u | 11µM* | 5 | u
Cc1ccc(NC2=CC(=O)C(=O)c3ccccc32)cc1 | -28% | 7 | u | 5µM* | u | 2.8µM*
Cc1cccc(CN2C[C@H](Sc3ccccn3)C[C@H]2C(=O)Nc2ccc3sc(C)nc3c2)c1 | x | x | i | x | x | x
C[C@@H](O[C@H]1OCCN(Cc2n[nH]c(=O)[nH]2)[C@H]1c1ccc(F)cc1)c1cc(C(F)(F)F)cc(C(F)(F)F)c1 | u | 14 | u | x | x | x
CCOc1ccc2nc(NS(=O)(=O)c3ccc(NC(C)=O)cc3)sc2c1 | -32% | 2 | u | -8% | -57* | 1%
C=CCN1CCN(C(=O)c2cc3c(s2)CCCC3)CC1 | 8% | -26 | i | -7% | -58* | 1%
C=Cc1ccc(CSc2nc(-c3ccccc3Cl)nc3c2Cc2c(CO)cnc(C)c2O3)cc1 | -5% | -1 | u | 4% | x | 14%
CNc1cccc(-c2ccc(C(C)=O)s2)n1 | 31% | -3 | i | -7% | -3 | 26%
COc1ccc(NC(=O)C2CCN(S(=O)(=O)c3ccc4c(c3)CCCC(=O)N4)CC2)cc1OC | 4% | -2 | i | 7% | x | 10%
CC1=CC(C)(C)N=C(Nc2ccc(C)cc2)S1 | 30% | 5 | i | -46% | -74* | 0%
C#C[C@]1(O)CC[C@@H]2[C@@H]3CCC4=CC(=O)CC[C@@H]4[C@H]3CC[C@@]21CC | -19% | x | x | x | x | x
COc1ccc(/C=C/c2ccc3cccc(O)c3n2)cc1Br | x | -15 | i | -30% | u | -14%
COC(=O)c1ccc(NC(=O)N2CCc3c([nH]c4ccccc34)C2c2ccc(C)cc2)cc1 (configuration not stated) | x | -20 | x | -42% | x | x

Compound activity deposited in PubChem BioAssay by National Center for Advancing Translational Sciences (NCATS).
